What all share (experiment): NCI-60 one-dose screen, 48 h (100 = growth as untreated, 0 = no growth, -100 = all killed)
Details in all cases: 10 µM unless noted

Assay [1] deals with SR leukemia.
Assay [2] concerns RPMI-8226 leukemia.
Assay [3] concerns OVCAR-8 ovarian.
The test system of assay [4] is OVCAR-5 ovarian.
Assay [5] concerns OVCAR-4 ovarian.
In assay [6] the test system is SK-OV-3 ovarian.
Assay [7] deals with IGROV1 ovarian.
Assay [8] has as its system OVCAR-3 ovarian.
The subject of assay [9] is HS 578T breast.
For assay [10], the system named is NCI/ADR-RES ovarian.

SMILES strings stand for the structures. This is part of a sample that, as a whole, favours compounds with a hit. Of some 83,000 tested, about 20% had one in any assay.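 Negative percent growth values reflect cell death: -40 means 40% of the cells present at the start died, and -100 means all died.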 A number with no mark means an inactive call. The source made the active and inactive calls. The calls were made as follows: active = growth percent below 10; inactive = the rest.

`O=C(CSc1nc2sc3c(c2c(=O)n1-c1ccccc1)CCCCC3)N/N=C/c1cccc([N+](=O)[O-])c1`: the growth is 38.3% in [1]; 73.4% in assay [2]; 16.3% in [3]; 78% in assay [4]; -6.2% (active) in assay [5]; 80.4% in assay [6]. The growth in assay [7] is 71.1%; in assay [8], 10.9%; in [9], -1.34% (active); in assay [10], 44%.
With `C#CCNC(=O)[C@H](CC)[C@H]1CC[C@H](C)[C@H]([C@@H](C)[C@H](O)[C@H](C)C(=O)[C@H](CC)C2O[C@]3(C=CC(=O)[C@]4(CC[C@@](C)([C@H]5CC[C@](O)(CC)[C@H](C)O5)O4)O3)[C@H](C)C[C@@H]2C)O1` (stereo not given in full), the growth in [1] was 13.5%; in assay [2], 25.3%; in [3], 66.8%; in [4] it was 68.7%; in assay [5] it was 13.9%; in [6], 68.2%. For the same molecule, the growth in assay [7] is 48.5%; in assay [8], -23.5% (active); in assay [9], 35%; in [10], 14.7%.
For `CCOc1nc(-c2ccccc2)cc2c(O)c(C(=O)N/N=C/c3ccccc3)[nH]c(=O)c12`, the growth is 95.2% in assay [1]; 97.6% in [2]; 106% in assay [3]; 111% in assay [4]; 119% in assay [5]; 109% in assay [6]. Moreover, the growth in [7] is 36%; in assay [8] it was 103%; in assay [9], 104%; in assay [10] it was 104%.
On to `CCN1CCN(C(=O)[C@]23CCC(C)(C)C[C@@H]2C2=CC[C@@H]4[C@@]5(C)CCC(=O)C(C)(C)[C@@H]5CC[C@@]4(C)[C@]2(C)CC3)CC1`, for which the growth in assay [1] was 12.2%; in assay [2], 9.86% (active); in assay [3] it was 63%; in assay [4], 72.2%; in assay [5], 50.7%; in [6], 70.1%. Further, the growth was 65% in [7], 56.4% in assay [8], 40.7% in assay [9] and 39.7% in [10].
As to `Nc1ncnc2c1C(c1ccc(Br)cc1)c1sc3c(F)cccc3c1O2` (stereo not given), the growth in assay [1] is 85.6%; in assay [2], 100%; in [3], 101%; in assay [4], 99.8%; in [5] it was 87.4%; in [6], 102%. Further, the growth in assay [7] is 81.6%; in assay [8] it was 103%; in [9], 94.8%; in assay [10] it was 96.1%.
`O=c1[nH]c(Cc2nc3ccccc3s2)nc2cc(Br)ccc12`: the growth in [1] is 75.4%; in assay [2], 66.7%; in assay [3], 70.8%; in assay [4], 66.5%; in [5] it was 92.4%; in assay [6], 78.8%. For the same molecule, the growth is 73.9% in [7], 86.4% in assay [8], 84.2% in assay [9] and 72.8% in assay [10].
Consider `Oc1c(I)cc(I)cc1CNCc1ccccn1`, for which the growth in assay [1] is 22.1%; in assay [2], 30.9%; in [3], 13.8%; in assay [4], 61.9%; in assay [5] it was 22.8%; in assay [6], 28%. Besides, the growth in assay [7] was 24.4%; in [8], 20.3%; in assay [9], 57.9%; in assay [10] it was 10.3%.
`COc1ccc(-c2noc(C(=O)O)c2-c2cc(OC)c(OC)c(OC)c2)cc1`: the growth in assay [1] is 10.4%; in [2], 0.35% (active); in [3], 30.4%; in [4], 87%; in assay [5], 76.7%; in [6], 23.5%. In addition, the growth was 47% in assay [7], 9.65% (active) in assay [8], 13.3% in assay [9] and 27.7% in assay [10].
With `CCN(CC)CCCCCNc1cc(OC(=O)c2ccc(Cl)cc2)cc2cccnc12`, the growth is 75.3% in [1]; 97.7% in assay [2]; 88.3% in assay [3]; 118% in assay [4]; 39.9% in [5]; 119% in assay [6]. In addition, the growth in assay [7] is 161%; in assay [8] it was 78.7%; in assay [9], 117%; in assay [10] it was 95.1%.
As for `CCCCCCCCCCCCCCCCCCOc1ccccc1CC(=O)OCC[N+](C)(C)C`, the growth in [1] was 11.1%; in [2], 40.9%; in [3] it was 5.15% (active); in assay [4] it was 31.8%; in [5], 20%; in assay [6] it was 56.2%. The growth in assay [7] is -61.4% (active); in [8], 16.5%; in [9], 17.1%; in assay [10], 91.3%.
Regarding `CSc1nc2ncc([N+](=O)[O-])c(=O)n2[nH]1`, the growth in assay [1] was 107%; in assay [2], 107%; in [3] it was 104%; in assay [4] it was 106%; in [5] it was 102%; in [6], 113%. The growth is 105% in [7], 113% in [8], 103% in assay [9] and 101% in [10].
Consider `COCCOc1cc2ncnc(N3CCN(c4cc(S(C)(=O)=O)c(C)cc4Cl)CC3)c2cc1OCCOC`, for which the growth in assay [1] is 77%; in [2], 76%; in [3] it was 83.2%; in assay [4], 109%; in [5], 103%; in assay [6], 105%. The growth in assay [7] was 98%; in [8] it was 96.1%; in [9] it was 90.6%; in assay [10] it was 83.2%.
Consider `C=CCSc1nnc(NC(=O)CCl)s1`, for which the growth was 88.4% in assay [1]; 73% in assay [2]; 92.5% in assay [3]; 120% in assay [4]; 73.2% in assay [5]; 119% in assay [6]. In addition, the growth in [7] was 81.6%; in assay [8], 94.8%; in [9], 93.7%; in assay [10], 93%.
As for `NC(=O)c1c(NC(=O)c2ccc3ccccc3c2)sc2c1CCC(=O)C2`, the growth in assay [1] is 8.41% (active); in assay [2], -12.1% (active); in assay [3], 46.1%; in assay [4] it was 74.7%; in [5], 5.13% (active); in [6] it was 104%. The growth in assay [7] is 42.7%; in [8], 23%; in assay [9], 49.6%; in [10], 85.3%.
For `CCC(=O)Oc1ccc(-c2ccccc2)cc1Br`, the growth was 107% in assay [1]; 104% in assay [2]; 106% in assay [3]; 104% in assay [4]; 105% in assay [5]; 120% in assay [6]. Moreover, the growth in assay [7] is 112%; in [8], 114%; in assay [9] it was 115%; in assay [10], 110%.
Turning to `O=C(CN1C(=O)S/C(=C\c2ccccc2)C1=O)Nc1ncc(Cc2ccccc2Cl)s1`, the growth in assay [1] is 113%; in assay [2], 103%; in [3] it was 93.3%; in assay [4], 103%; in [5], 89.6%; in assay [6] it was 102%. For the same molecule, the growth in [7] is 94.6%; in assay [8], 109%; in assay [9], 102%; in [10], 96.2%.
For `CCSc1nc2scc(C)c2c(=O)[nH]1`, the growth in assay [1] is 101%; in [2], 101%; in assay [3], 99.3%; in [4], 99.8%; in [5] it was 96.7%; in assay [6], 98.5%. The growth is 102% in assay [7], 107% in assay [8], 95.5% in assay [9] and 102% in assay [10].
Consider `C#Cc1c2c(c(OC)c3c1OCO3)[C@H]([C@H]1OC(=O)c3c1ccc(OC)c3OC)N(C)CC2`, for which the growth in assay [1] was 9.19% (active); in assay [2], 100%; in assay [3] it was 95.2%; in [4], 101%; in assay [5], 92.7%; in [6], 89.5%. Further, the growth is 82.5% in assay [7], 87.1% in [8], 99.1% in [9] and 59.6% in [10].
For the molecule `O=c1c2ccccc2n2cnc3ccc(Cl)c1c32`, the growth in assay [1] is 44.9%; in assay [2] it was 98.6%; in assay [3] it was 78.1%; in assay [4] it was 81.6%; in assay [5], 82.6%; in assay [6], 69.8%. Moreover, the growth was 55.5% in assay [7], 85.2% in assay [8], 84.8% in [9] and 86.7% in [10].
Consider `O=c1scc(-c2ccc(C(F)(F)F)cc2)s1`, for which the growth in [1] was 89.9%; in [2] it was 97.7%; in [3] it was 94.7%; in [4], 95.6%; in assay [5] it was 76.8%; in assay [6], 99.3%. Besides, the growth in assay [7] is 72.6%; in assay [8], 103%; in assay [9], 92.1%; in assay [10] it was 102%.
For `COc1ccc(F)cc1/C=C/C(=O)/C=C(/C=C/c1cc(F)ccc1OC)OB(F)F`, the growth was -0.793% (active) in assay [1]; -13.5% (active) in [2]; 7.46% (active) in assay [3]; 48.9% in [4]; 28.8% in assay [5]; 97% in assay [6]. In addition, the growth is 25% in [7], 1.71% (active) in assay [8], 19.9% in assay [9] and 19.8% in assay [10].
As to `CC(C)C1=NOC(=O)C1=Cc1cn(-c2ccccc2)nc1-c1ccc(F)cc1`, the growth was -17% (active) in [1]; -17.4% (active) in assay [2]; 60.2% in [3]; 95.2% in assay [4]; 94.1% in assay [5]; 107% in assay [6]. Moreover, the growth in [7] is 61.3%; in assay [8], 64%; in assay [9], 49.6%; in [10] it was 101%.
In the case of `COC1=CC(c2ccc[nH]2)=N/C1=C\c1[nH]c(C)c(CC(=O)NCc2ccccc2)c1C`, the growth in assay [1] was -29.1% (active); in assay [2] it was 18.4%; in [3] it was 19.4%; in assay [4] it was 31.5%; in [5], 46.3%; in assay [6], 25.7%. The growth in assay [7] is 38.2%; in assay [8], 11.1%; in [9], 24.6%; in [10], -40.7% (active).
In the case of `CS(=O)(=O)Nc1cc(-c2ccc3ncnc(Nc4ccc5c(cnn5Cc5cccc(F)c5)c4)c3c2)cnc1Cl`, the growth in [1] was 4.76% (active); in [2] it was -24.4% (active); in assay [3] it was 28.1%; in [4] it was 7.19% (active); in assay [5], 26.4%; in [6], -17.7% (active). Also, the growth in [7] is -51.2% (active); in assay [8], -5.45% (active); in assay [9], -14.8% (active); in assay [10], 78.2%.
Turning to `Cc1[nH]c(C(=O)Nc2ccccc2OC2CCNCC2)c(Cl)c1Cl`, the growth in assay [1] is 10.1%; in assay [2], -45.2% (active); in assay [3], 1.61% (active); in [4], 68.7%; in [5], -72.8% (active); in [6] it was 109%. For the same molecule, the growth in assay [7] was 48.4%; in assay [8], -77.7% (active); in assay [9], -19.1% (active); in assay [10], 33.8%.
Regarding `Cc1cccc(/C=C/c2c(C(=O)/C=C/c3ccccc3)c(C)nc3ccccc23)c1`, the growth in assay [1] was 11.8%; in assay [2], -11.6% (active); in assay [3], -13.7% (active); in assay [4] it was -37.9% (active); in assay [5], 2.06% (active); in assay [6], 33.7%. For the same molecule, the growth in assay [7] was -27.6% (active); in assay [8] it was -50.6% (active); in [9], 18.9%; in assay [10], -8.03% (active).
For `O=C(Cn1cc(CSc2nc3ccccc3o2)nn1)Nc1ccc(F)cc1F`, the growth in assay [1] was 109%; in assay [2], 114%; in [3], 103%; in [4], 110%; in assay [5] it was 108%; in [6], 124%. The growth in [7] is 114%; in assay [8], 119%; in [9] it was 107%; in [10], 101%.

The values are drawn from PubChem BioAssay (NCI).
